Compounds with a hit are over-represented: about 1.4% of the library has one in this group of screens.
GC-A act = GC-A stimulated cGMP production enhancers – HEK293 GC-A cells, cGMP TR-FRET, EC30 ANP, primary screen. AID 1671463, 2021. 370,000 tested, 0.14% active. 0% at EC30 ANP, 100% saturating ANP. activation, % at 10 µM; in the data active means activation above about 40%
FAS-TE inh = FAS thioesterase domain inhibitors, primary screen, biochemical, fluorescence intensity, uHTS; recombinant FAS-TE, OMFH fluorogenic substrate, fluorescence endpoint; inhibition, % at 15 µM; 360,000 tested, 0.67% active;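 active means compounds whose normalised, plate-corrected inhibition of enzyme fluorescence in the single-dose primary screen is 50% or more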
A3G deaminase = APOBEC3G DNA deaminase inhibitors, primary screen, biochemical, fluorescence, single-stranded DNA substrate, uHTS; DNA dC->dU-editing enzyme APOBEC-3G (Homo sapiens), Q9HC16; recombinant A3G, ssDNA deamination FAM/TAMRA fluorescence; inhibition, % at 20 µM; 330,000 tested, 0.28% active; AID 493012, 2011;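 active means inhibition of at least 40% at 20 µM, with no more than 30% in the related APOBEC3A deaminase screen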
APOBEC3A inh = APOBEC3A ssDNA deaminase inhibitors, primary screen, selectivity assay for APOBEC3G inhibitor project, biochemical, FAM/TAMRA oligo cleavage fluorescence; DNA dC->dU-editing enzyme APOBEC-3A (Homo sapiens), P31941; recombinant A3A, FAM/TAMRA ssDNA deamination fluorescence; inhibition, % at 20 µM; 330,000 tested, 0.41% active;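 active means at least 40% inhibition at 20 µM here, with at most 30% in a related deaminase screen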
NPR2 activator = human GC-B receptor activators, primary screen, HEK293 GC-B cells, cGMP TR-FRET, EC30 CNP | Atrial natriuretic peptide receptor 2 (Homo sapiens), P20594 | 0% at EC30 CNP, 100% saturating CNP | activation, % at 10 µM | 370,000 tested, 0.11% active | AID 1920062, 2024;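 active means activation at 10 µM reaching about 35% in either raw or pattern-adjusted values, limit read from the data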
A3G conf = APOBEC3G deaminase inhibitor retest, confirmation, biochemical, fluorescence, single-stranded DNA substrate, single concentration; shares compounds with A3G deaminase; AID 493152, 2011; 890 tested, 72% active; inhibition, % at 20 µM; recombinant A3G ssDNA deaminase, UDG/FAM-TAMRA fluorescence;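 active means inhibition reaching a set limit in any replicate at 20 µM, the limit being 80% of the first screen's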
UDG A3G counter = E. coli UDG inhibitors, confirmation, counter-screen for APOBEC3G inhibitor project, biochemical, single concentration, fluorescence, FAM/TAMRA oligo. shares compounds with A3G deaminase. inhibition, % at 20 µM. UDG counterscreen. 710 tested, under 10 active. AID 504715, 2011;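 active means compounds giving 40% or more inhibition at 20 µM in any one of the three replicates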;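 further: inhibitors lower the FAM signal released by uracil excision and alkaline cleavage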
Large screens that a line does not name were inactive (follow-up assays come after a bar, where shown).

S=C(c1ccc(-c2cccc(Cl)c2)o1)N1CCOCC1	A3G deaminase 43, NPR2 activator 35 | A3G conf inactive | UDG A3G counter inactive
Cc1ccc(N2C(=O)C(F)(F)C2c2ccccc2)cc1 (stereo not drawn)	none
CC(C)(C)S(=O)(=O)Cc1nc(-c2ccc(Cl)c(Cl)c2)cs1	A3G deaminase 67.3 | A3G conf inactive
CN1CCN(C(=S)C(=O)Nc2ccc(Br)cc2)CC1	A3G deaminase 79.5 | A3G conf 70.4 | UDG A3G counter inactive
COc1ccc(-n2c(=S)[nH]c3sc(-c4ccccc4)cc3c2=O)c(OC)c1	none
CCC(=O)Nc1cccc(C2=NOC3(C2)C[C@@H](C(N)=O)N(C(=O)COc2ccc(Cl)cc2)C3)c1 (stereo partly drawn)	none
CCN(CC)c1ccc(NC(=O)c2ccccc2)cc1S(=O)(=O)Nc1ccccc1OC	A3G deaminase 49.8 | A3G conf 48.5 | UDG A3G counter inactive
Cc1ccc2[nH]c(O)c(N=Nc3ccccc3[N+](=O)[O-])c2c1	none (no result: A3G deaminase, APOBEC3A inh)
O=C(Cn1c(=O)oc2ccccc21)Nc1n[nH]c(=S)s1	A3G deaminase 81 | A3G conf 90 | UDG A3G counter inactive
CCc1cc2cc(C)cc(C)c2[nH]c1=S	A3G deaminase 49.1 | A3G conf active | UDG A3G counter inactive
CCOC(=O)c1c(NC(=O)C2CCCO2)sc(C(=O)OC(C)(C)C)c1C (stereo not drawn)	A3G deaminase 47.0 | A3G conf 33.1 | UDG A3G counter inactive
COc1ccc(-n2c(=S)[nH]c3c(sc(=S)n3-c3ccccc3)c2=O)c(OC)c1	A3G deaminase 44 | A3G conf 36 | UDG A3G counter inactive
N#CCC[C@@H]1CC[C@]2(CCCN(S(=O)(=O)c3ccccc3)C2)O1	none (no result: FAS-TE inh, A3G deaminase, APOBEC3A inh)
COC(=O)c1ccc2nc(-c3ccco3)c(Cc3ccsc3)n2c1	none (no result: FAS-TE inh, A3G deaminase, APOBEC3A inh)
C/C=C\C(=O)Nc1cccc(C2=NOC3(C2)C[C@H](C(N)=O)N(C(=O)/C=C/CC)C3)c1 (stereo partly drawn)	none
CC(C)(C)c1cc(C(=S)N2CCN(CCO)CC2)cc(C(C)(C)C)c1O	A3G deaminase 61.0 | A3G conf 55.8 | UDG A3G counter inactive
COc1ccc(OCc2nnc(SCC(=O)N(C)Cc3ccccc3)n2N)cc1	A3G deaminase 47 | A3G conf 41 | UDG A3G counter inactive
N#C/C(=C\c1ccc(O)c(O)c1)C(=O)Nc1cccc2ncccc12	A3G deaminase 52 | A3G conf 59 | UDG A3G counter inactive
CCOC(=O)c1cc(-c2ccc(OC)cc2)nn1-c1ccccc1C(=O)O	A3G deaminase 63 | A3G conf 41 | UDG A3G counter inactive
COc1cc(OC)c(C2CC(=O)N3CN(c4ccccc4C)CSC3=C2C#N)cc1OC (stereo not drawn)	A3G deaminase 44 (no result: FAS-TE inh) | A3G conf inactive
N#Cc1ccc(N=c2ssnc2Cl)cc1	A3G deaminase 73.1 | A3G conf 91.5 | UDG A3G counter inactive
C[n+]1ccccc1/C=C/c1c(F)cccc1F	none (no result: A3G deaminase, APOBEC3A inh)
COc1cccc(CNCCNC(=O)c2nonc2N)c1	none
Fc1ccccc1-n1cn[nH]c1=S	none
Cc1cc(C)c2c(=O)n(CC(=O)Nc3ccc(Br)c(C)c3)sc2n1	none (no result: A3G deaminase, APOBEC3A inh)
Fc1ccccc1-n1[nH]nnc1=S	A3G deaminase 51.8 | A3G conf 15.0 | UDG A3G counter inactive
O=c1c(O)c(-c2cc(O)c(O)c(O)c2)oc2cc(O)cc(O)c12	A3G deaminase 41.3 | A3G conf 73.0 | UDG A3G counter inactive
O=C(NCCCN1CCOCC1)c1sc2cc([N+](=O)[O-])ccc2c1Cl	A3G deaminase 58 (no result: GC-A act, NPR2 activator) | A3G conf 85 | UDG A3G counter inactive
Cn1cc(/C=C/c2cc[n+](C)cc2)c2cc(F)ccc21	none (no result: GC-A act, A3G deaminase, APOBEC3A inh, NPR2 activator)
O=C(CN1CCN(Cc2ccccc2)CC1)N/N=C\c1ccccc1[N+](=O)[O-]	none (no result: FAS-TE inh, A3G deaminase, APOBEC3A inh)
COc1ccc(C(=O)Nc2ccc(Cl)c(S(=O)(=O)Nc3ccccc3OC)c2)cc1	none
S=c1[nH]nc(-c2cccnc2)n1/N=C/C=C/c1ccccc1	A3G deaminase 42 | A3G conf 75 | UDG A3G counter inactive
CN(C(=O)C1CCN(c2cncnc2)CC1)C1CCCCC1	none (no result: FAS-TE inh, A3G deaminase, APOBEC3A inh)
O=c1c2ccccc2sn1-c1cc(S(=O)(=O)N2CCOCC2)ccc1N1CCOCC1	A3G deaminase 77 | A3G conf 77 | UDG A3G counter inactive
Cc1ccc(NC(=O)c2ccc(Cl)c(N3C(=O)C=CC3=O)c2)cc1	A3G deaminase 45.8 | A3G conf 53.4 | UDG A3G counter inactive
COc1ccc(OC)c(C2CC(=O)N3CN(c4ccccc4)CSC3=C2C#N)c1 (stereo not drawn)	A3G deaminase 46 | A3G conf 56 | UDG A3G counter inactive
NC(=S)C1COc2ccccc2O1 (stereo not drawn)	none
C=C(C)C(=O)Nc1cccc(C2=NOC3(C2)C[C@H](C(N)=O)N(C(=O)/C=C/C)C3)c1 (stereo partly drawn)	A3G deaminase 86 | A3G conf 91 | UDG A3G counter inactive
Nn1c(C2COc3ccccc3O2)n[nH]c1=S (stereo not drawn)	A3G deaminase 60.2 | A3G conf 82.7 | UDG A3G counter inactive
COc1cc2cc3c(N)c(C(=O)Nc4sc(C)c(C)c4C#N)sc3nc2cc1OC	A3G deaminase 47.8 | A3G conf 26.6 | UDG A3G counter inactive

Bioassay records from PubChem BioAssay.
